Measured values: PubChem BioAssay

Test: anti-His antibody binders, primary screen, artefact control for SMM control protein annotation, biochemical, small-molecule microarray, 635 nm fluorescence (AID 1128);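 also: score merges feature fluorescence with signal-to-noise for each printed compound spot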
Details: anti-His Alexa647 antibody binding, higher = more signal

Question: With C=CCNC(=O)[C@H]1[C@@H]2C(=O)O[C@@H](c3ccccc3)[C@@H](c3ccccc3)N2[C@@H](c2ccc(OCCO)cc2)[C@]12C(=O)N(C(=O)OCCOC)c1ccc(C#CC3=CCCCC3)cc12 as the compound, how does the composite z-score read?
Answer: 1.56

Question: Which composite z-score does the source give for COC(=O)[C@@]1(Cc2ccccc2)[C@H]2c3cc(C(=O)N(C)C)n(Cc4ccccn4)c3C[C@H]2CN1C(=O)c1ccccc1 here?
Answer: 1.54

Question: With O=C(Nc1cc(Br)ccc1C(=O)NCc1cccc(O)c1)c1ccccc1 as the compound, how does the composite z-score read?
Answer: 1.95

Question: For NCCCCCCNC(=O)[C@H]1C[C@H]2C(=O)N3CCC[C@H]3C(=O)N2[C@H]1c1ccc(O)cc1, which composite z-score is on record?
Answer: 2.79

Question: Which composite z-score does the source give for C#CCNS(=O)(=O)N(C)C here?
Answer: 0.446

Question: Which composite z-score does the source give for CCCC=C(CCC)[C@@H](NS(=O)(=O)CC)c1ccccc1 here?
Answer: 0.365

Question: For CN(C)CCCCCCNC(=O)[C@@H]1C[C@@H]2C(=O)NCC(=O)N2[C@@H]1c1ccc(O)cc1, which composite z-score is on record?
Answer: 2.07

Question: Which composite z-score does the source give for NC(=O)NCC#Cc1ccc2c(c1)[C@]1(C(=O)N2)[C@H](c2ccc(O)cc2)N2[C@H](c3ccccc3)[C@H](c3ccccc3)OC(=O)[C@H]2[C@@H]1C(N)=O here?
Answer: 0.184

Question: Which composite z-score does the source give for COCCCNC(=O)[C@@]1(C)c2ccccc2C(=O)N(c2ccc(C)cn2)[C@H]1c1ccc(CO)cc1 here?
Answer: -0.545

Question: Which composite z-score does the source give for COCCCNC(=O)[C@]1(Cc2ccccc2)N=C(c2ccc(OCCCO)cc2)O[C@@H]1c1ccccc1N=[N+]=[N-] here?
Answer: 0.36

Question: With CCCC=C(CCC)[C@@H](NC(=O)Cc1ccccc1)c1ccc(C(=O)OC)cc1 as the compound, how does the composite z-score read?
Answer: 1.2

Question: Which composite z-score does the source give for COc1ccc([Si](C)(C)[C@@H]2[C@@H](CCO)O[C@]3(C(=O)N(Cc4ccccc4)c4ccc(N5CCCCC5=O)cc43)[C@H]2C)cc1 here?
Answer: 1.47

Question: With COc1ccc(CCNC(=O)[C@@H]2c3ccccc3C(=O)N(Cc3ccccc3)[C@H]2c2ccc(CO)cc2)cc1 as the compound, how does the composite z-score read?
Answer: 0.597

Question: Which composite z-score does the source give for O=C(CS)NCCCCCNC(=O)[C@@H]1C[C@@H]2C(=O)N3CCC[C@H]3C(=O)N2[C@@H]1c1ccc(O)cc1 here?
Answer: 3.22

Question: With COC(=O)[C@]1(Cc2ccccc2CN=[N+]=[N-])N=C(c2ccc(OCCCO)cc2)O[C@@H]1c1ccccc1 as the compound, how does the composite z-score read?
Answer: 0.652

Question: With COc1ccc([Si](C)(C)[C@@H]2[C@@H](CC(=O)N(CCO)Cc3ccccc3)O[C@]3(C(=O)N(Cc4ccc(N5CCOC5=O)cc4)c4ccccc43)[C@H]2C)cc1 as the compound, how does the composite z-score read?
Answer: 1.56

Question: For [N-]=[N+]=NCc1ccccc1C[C@]1(C(=O)NCCN2CCOCC2)N=C(c2ccc(OCCCO)cc2)O[C@H]1c1ccccc1, which composite z-score is on record?
Answer: 0.478

Question: For COC(=O)[C@H]1N=C(c2ccc(OCCCO)cc2)O[C@H]1c1ccccc1CN=[N+]=[N-], which composite z-score is on record?
Answer: 0.96
